Source: PubChem BioAssay (NCI)
Compounds without any hit were thinned out: in the full panel of roughly 83,000, 20% have a hit.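 Results are percent growth after 48 hours of single-concentration exposure. 100 means growth as in untreated cells, lower positive values show inhibition; negative values down to -100 show cell death.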 Values without a mark were called inactive. Active and inactive are the calls of the source. The calls were made as follows: active = growth percent below 10; inactive = the rest.

What was measured:
Test in all cases: NCI-60 one-dose screen, 48 h (100 = growth as untreated, 0 = no growth, -100 = all killed)
Settings in all cases: 10 µM unless noted
[1] = system: SR leukemia
[2] = system: RPMI-8226 leukemia
[3] = system: OVCAR-8 ovarian
[4] = system: OVCAR-5 ovarian
[5] = system: OVCAR-4 ovarian
[6] = system: SK-OV-3 ovarian
[7] = system: IGROV1 ovarian
[8] = system: OVCAR-3 ovarian
[9] = system: HS 578T breast
[10] = system: NCI/ADR-RES ovarian

CCOC(=O)c1nnn(C(Cc2ccccc2Cl)C(=O)OCC)c1C (stereo not given)
growth [1]: 93.7% | growth [2]: 96.3% | growth [3]: 96.7% | growth [4]: 106% | growth [5]: 104% | growth [6]: 102% | growth [7]: 112% | growth [8]: 111% | growth [9]: 94.3% | growth [10]: 107%

N#Cc1c(-c2ccccc2)nc(SCC2CO2)nc1N1CCOCC1 (stereo not given)
growth [1]: 72.5% | growth [2]: 47.9% | growth [3]: 81.8% | growth [4]: 60.8% | growth [5]: 71.1% | growth [6]: 28.1% | growth [7]: 38.1% | growth [8]: 61.7% | growth [9]: 50% | growth [10]: 76.2%

Cc1nc(Nc2ccc(NC(=S)Nc3ccccc3)cc2)c2ccccc2n1
growth [1]: 80.5% | growth [2]: 98.6% | growth [3]: 101% | growth [4]: 110% | growth [5]: 121% | growth [6]: 107% | growth [7]: 99.8% | growth [8]: 118% | growth [9]: 96% | growth [10]: 107%

CCNCCNc1cc(-c2ccc(C(F)(F)F)cc2)c(C#N)c2nc3cc(Cl)c(Cl)cc3n12
growth [1]: -49.2% (active) | growth [2]: -41.6% (active) | growth [3]: -64.1% (active) | growth [4]: -92.3% (active) | growth [5]: -81.9% (active) | growth [6]: 67.6% | growth [7]: -77.8% (active) | growth [8]: -88.4% (active) | growth [9]: -53.2% (active) | growth [10]: -79.2% (active)

CNC1(C#N)CCN(Cc2ccccc2)CC1
growth [1]: 132% | growth [2]: 110% | growth [3]: 113% | growth [4]: 100% | growth [5]: 103% | growth [6]: 99.4% | growth [7]: 101% | growth [8]: 99.9% | growth [9]: 104% | growth [10]: 103%

CCN(CC)CCCNC(=O)c1ccc(N)cc1O
growth [1]: 98.3% | growth [2]: 94.7% | growth [3]: 103% | growth [4]: 98.9% | growth [5]: 118% | growth [6]: 105% | growth [7]: 91.8% | growth [8]: 107% | growth [9]: 98.4% | growth [10]: 96.1%

COc1ccc(C2CC(c3cnccn3)=NN2)cc1OC (stereo not given)
growth [1]: 79.3% | growth [2]: 82.6% | growth [3]: 96.8% | growth [4]: 114% | growth [5]: 118% | growth [6]: 105% | growth [7]: 108% | growth [8]: 102% | growth [9]: 97.4% | growth [10]: 102%

CC(C)N(CCOC(=O)Nc1ccccc1Cl)C(C)C
growth [1]: 89.7% | growth [2]: 96% | growth [3]: 99.7% | growth [4]: 111% | growth [5]: 119% | growth [6]: 102% | growth [7]: 107% | growth [8]: 112% | growth [9]: 95.8% | growth [10]: 105%

O=C1C2=C(CCN(Cc3ccccc3)C2)N2CCN=C2N1Cc1ccc(C(F)(F)F)cc1
growth [1]: 49.5% | growth [2]: 19% | growth [3]: 17% | growth [4]: 56.9% | growth [5]: -4.49% (active) | growth [6]: 21% | growth [7]: 33% | growth [8]: 23.9% | growth [9]: 36% | growth [10]: 16.6%

COc1ccc(-c2cc(-c3cc(OC)ccc3O)[nH]c(=O)c2C#N)cc1
growth [1]: 10.1% | growth [2]: 56.4% | growth [3]: 64.3% | growth [4]: 119% | growth [5]: 80.5% | growth [6]: 63.5% | growth [7]: 71.6% | growth [8]: 27.5% | growth [9]: 36.6% | growth [10]: 52.7%

Cc1c(C(N)=O)sc2nc(C)n(/N=c3\scc(-c4ccccc4)n3Cc3ccccc3)c(=O)c12
growth [1]: 12.8% | growth [2]: -10.3% (active) | growth [3]: 14.7% | growth [4]: 47.9% | growth [5]: 33.5% | growth [6]: 58.6% | growth [7]: 10.9% | growth [8]: 4.32% (active) | growth [9]: -14.6% (active) | growth [10]: 18.9%

N#Cc1c(Oc2ccc([N+](=O)[O-])cc2)nc2sc3cc(Cl)ccc3n2c1=N
growth [1]: 92.2% | growth [2]: 83.6% | growth [3]: 63.4% | growth [4]: 120% | growth [5]: 53.1% | growth [6]: 67.1% | growth [7]: 77.7% | growth [8]: 107% | growth [9]: 41.8% | growth [10]: 86%

CC(=O)Nc1cccc(C2=CC(c3ccc(C)cc3)n3ncnc3N2)c1 (stereo not given)
growth [1]: 78.8% | growth [2]: 73.8% | growth [3]: 101% | growth [4]: 95.2% | growth [5]: 103% | growth [6]: 133% | growth [7]: 114% | growth [8]: 101% | growth [9]: 92.8% | growth [10]: 97.6%

CO/C(=C1/NC(=O)C(Cc2ccc(O)c(Br)c2)N(C)C(=O)C(C)NC(=O)CCC/C=C(\C)CCC(C)OC1=O)c1ccccc1 (stereo not given)
growth [1]: -25.9% (active) | growth [2]: -57.4% (active) | growth [3]: -14.6% (active) | growth [4]: -2.82% (active) | growth [5]: 0.0232% (active) | growth [6]: -42.2% (active) | growth [7]: -80% (active) | growth [8]: -67.5% (active) | growth [9]: -34% (active) | growth [10]: -0.469% (active)

COc1cc2c(cc1OC)-c1ccc3cc4c(cc3c1N(CCN1CCCC1)C2)OCO4
growth [1]: 1.64% (active) | growth [2]: -36.2% (active) | growth [3]: 6.81% (active) | growth [4]: 30% | growth [5]: 33.8% | growth [6]: -13.5% (active) | growth [7]: 4.12% (active) | growth [8]: 15.3% | growth [9]: 16.2% | growth [10]: 60.7%

CCOC(=O)Cc1csc2nc(-c3ccccc3)nn12
growth [1]: 98.8% | growth [2]: 113% | growth [3]: 98.3% | growth [4]: 92.9% | growth [5]: 105% | growth [6]: 115% | growth [7]: 104% | growth [8]: 117% | growth [9]: 103% | growth [10]: 104%

CN1C[C@@H](c2ccc(Cl)cc2)[C@]2(NC(=S)N(c3ccccc3)C2=O)[C@@]12C(=O)NC1C=CC(Br)=C[C@H]12 (stereo not given in full)
growth [1]: 48.2% | growth [2]: 29.3% | growth [3]: 70.1% | growth [4]: 101% | growth [5]: 71.6% | growth [6]: 77.2% | growth [7]: 56% | growth [8]: 77.2% | growth [9]: 68.4% | growth [10]: 64.3%

CCC(C)NCc1ccccc1 (stereo not given)
growth [1]: 104% | growth [2]: 95.7% | growth [3]: 102% | growth [4]: 114% | growth [5]: 109% | growth [6]: 101% | growth [7]: 109% | growth [8]: 104% | growth [9]: 105% | growth [10]: 98.1%

Cc1nc(Nc2ccc(NC(=S)Nc3ccccc3)cc2)nc2nc(Nc3ccc(S(=O)(=O)O)cc3)[nH]c(=O)c12
growth [1]: 47.5% | growth [2]: 79.2% | growth [3]: 49.8% | growth [4]: 103% | growth [5]: 113% | growth [6]: 98.3% | growth [7]: 72% | growth [8]: 139% | growth [9]: 111% | growth [10]: 106%

Cc1csc(NC(=O)c2sc3nc(-c4cccs4)ccc3c2N)n1
growth [1]: 81.5% | growth [2]: 81.1% | growth [3]: 97% | growth [4]: 116% | growth [5]: 114% | growth [6]: 96.1% | growth [7]: 109% | growth [8]: 111% | growth [9]: 99.5% | growth [10]: 94.1%

O=C(Nc1cccc2[nH]c(C(F)(F)F)nc12)c1cc(Cl)ccc1Cl
growth [1]: 25.3% | growth [2]: 14.5% | growth [3]: 26.5% | growth [4]: 78.1% | growth [5]: 23.2% | growth [6]: 47.9% | growth [7]: 35.8% | growth [8]: 21.4% | growth [9]: 53.9% | growth [10]: 9.82% (active)

CC(C)CCC[C@@H](C)[C@H]1CCC2C3=CCC4C(=O)C=CC(=O)C4C3CC[C@@]21C (stereo not given in full)
growth [1]: 13.2% | growth [2]: 8.72% (active) | growth [3]: 0.168% (active) | growth [4]: 7.74% (active) | growth [5]: -9.33% (active) | growth [6]: 10.5% | growth [7]: -63.2% (active) | growth [8]: 2.72% (active) | growth [9]: 8.12% (active) | growth [10]: 7.87% (active)

Cc1nc(C)c(-c2nn3c(-c4cccc(F)c4)nnc3s2)s1
growth [1]: 69.3% | growth [2]: 96.2% | growth [3]: 94.7% | growth [4]: 112% | growth [5]: 112% | growth [6]: 104% | growth [7]: 106% | growth [8]: 113% | growth [9]: 105% | growth [10]: 91.3%

O=C(Nc1ccccn1)[C@H](O)[C@@H](O)C(=O)N1CCOCC1
growth [1]: 120% | growth [2]: 106% | growth [3]: 96.7% | growth [4]: 118% | growth [5]: 123% | growth [6]: 105% | growth [7]: 105% | growth [8]: 107% | growth [9]: 104% | growth [10]: 104%

CN=C1C=CC(=C(c2ccc(N(C)C)cc2)c2ccc(N(C)C)cc2)C=C1
growth [1]: -10.9% (active) | growth [2]: 0.425% (active) | growth [3]: -38.5% (active) | growth [4]: 17.4% | growth [5]: 7.52% (active) | growth [6]: -15.6% (active) | growth [7]: -12.7% (active) | growth [8]: -42.2% (active) | growth [9]: 32.6% | growth [10]: 10.9%
